These results are taken from PubChem BioAssay AID504339 (National Center for Advancing Translational Sciences (NCATS), 2011).

SMILES strings stand for the structures. The campaign covered roughly 390,000 compounds. About 17,000 (4.4%) were called active. Entries that show only a call come without a potency. About 8% were inconclusive and are not listed. Calls follow the shape of the dose curve; as a rule, active = well fitted inhibition curve with a large enough effect; inconclusive = small, poorly fitted or top-dose-only effect; inactive = no such curve, though single readings can be large or run the other way. This excerpt belongs to a sample that is enriched for actives.
Potency is read from the fitted curve at half-maximal effect.

Chain of Lysine-specific demethylase 4A (Homo sapiens) (O75164 whole entry, looked up, the tested form may be a part): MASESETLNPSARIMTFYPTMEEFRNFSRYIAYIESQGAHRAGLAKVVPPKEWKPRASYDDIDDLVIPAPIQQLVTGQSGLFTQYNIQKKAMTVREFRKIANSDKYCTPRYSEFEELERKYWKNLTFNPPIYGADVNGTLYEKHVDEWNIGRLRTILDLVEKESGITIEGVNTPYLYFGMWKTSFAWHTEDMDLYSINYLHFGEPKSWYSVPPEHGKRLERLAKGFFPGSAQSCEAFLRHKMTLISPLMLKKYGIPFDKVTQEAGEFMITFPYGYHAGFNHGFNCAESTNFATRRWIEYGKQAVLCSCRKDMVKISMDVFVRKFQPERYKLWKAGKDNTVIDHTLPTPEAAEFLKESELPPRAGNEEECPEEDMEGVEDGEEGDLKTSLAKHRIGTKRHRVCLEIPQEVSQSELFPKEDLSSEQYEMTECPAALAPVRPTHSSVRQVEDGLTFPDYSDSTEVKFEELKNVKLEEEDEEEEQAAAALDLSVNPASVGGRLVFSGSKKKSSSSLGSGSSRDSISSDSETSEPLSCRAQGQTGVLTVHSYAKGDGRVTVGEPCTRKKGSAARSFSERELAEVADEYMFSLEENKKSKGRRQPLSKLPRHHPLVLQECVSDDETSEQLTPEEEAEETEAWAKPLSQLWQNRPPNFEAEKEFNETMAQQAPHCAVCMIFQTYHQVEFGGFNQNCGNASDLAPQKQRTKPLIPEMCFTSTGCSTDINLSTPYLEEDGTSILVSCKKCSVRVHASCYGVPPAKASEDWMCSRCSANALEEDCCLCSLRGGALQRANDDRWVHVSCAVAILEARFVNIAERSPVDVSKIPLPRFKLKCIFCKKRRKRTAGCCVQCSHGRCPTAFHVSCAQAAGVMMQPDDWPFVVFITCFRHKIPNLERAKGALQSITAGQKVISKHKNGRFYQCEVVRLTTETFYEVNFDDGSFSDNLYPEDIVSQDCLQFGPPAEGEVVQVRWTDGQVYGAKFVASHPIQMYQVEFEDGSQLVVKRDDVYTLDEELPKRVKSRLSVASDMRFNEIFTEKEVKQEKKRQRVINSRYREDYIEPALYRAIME

This assay has as its target Lysine-specific demethylase 4A (Homo sapiens) (UniProt O75164). Put plainly: qHTS Assay for Inhibitors of JMJD2A-Tudor Domain. Also: nearly all actives have a fitted effect of over 50% in size. Conditions: AlphaScreen JMJD2A-Tudor / H3K4me3 peptide binding; series mostly up to 114 µM. In general terms: Quantitative high-throughput screening tests each substance at several concentrations.
For `COc1cc(OC)cc(-c2nnc(SCC(=O)Nc3ccc(C(=O)O)cc3)s2)c1`, the Potency entry was “inactive”.
On the same count and under the same terms, then `COc1ccc(-c2nc(S(=O)(=O)c3ccccc3)c(N3CCCCC3)o2)cc1`, with “inactive”; and `Cc1ccc(-c2cn3cc(C)ccc3n2)cc1`, with “inactive”; and `CC(=O)N1CCc2cc(Br)cc(S(=O)(=O)CCC(=O)NCCc3ccc(Cl)cc3)c21`, with “inactive”.
The same measure, in the same setting: for `Cc1[nH]c2ccc(C(=O)N3CCN(C)CC3)cc2c1C` the value was 50.1 µM (active).
In the case of `O=C(Nc1ccc(C(=O)OCc2cc(=O)n3nc(C4CC4)sc3n2)cc1)c1ccc(F)cc1`, the Potency result was “inactive”.
Take `CCc1cnc2c(c1SCC(=O)N1CCC(C)CC1)c(=O)n(C)c(=O)n2C`: the Potency result was “inactive”.
As to `CCNS(=O)(=O)c1ccc(NC(=O)CSc2nc(-c3ccco3)cc(C(F)(F)F)n2)cc1`, the Potency result was “inactive”.
Take `COc1ccc2c(CNCCc3ccccc3C)c(C(=O)O)n(Cc3ccccc3C)c2c1`: the Potency entry was “inactive”.
Still for that read-out and setting: for `COc1ccccc1OCC(=O)OCc1cc(-c2ccco2)on1` the value was “inactive”; for `CC1(C)N=C(SCc2ccccc2Cl)c2ccccc2N1`, “inactive”; for `CC1CCCN(CCOCCOc2ccccc2-c2ccccc2)C1` (stereo not given), 20 µM (active).
Consider `COc1ccc(N2CCN(S(=O)(=O)c3ccc(-c4coc(C)n4)cc3)CC2)cc1`, for which the Potency result was “inactive”.
Still for that read-out and setting: then `Cc1cccc(C)c1-n1ncc(C(=O)NCCCN2CCCCC2)c1C1CCN(C(=O)OC(C)(C)C)CC1`, with “inactive”.
As for `Oc1cc2c(cc1O)CN(C(=S)NCCc1ccc(Cl)cc1)CCC2`, the Potency was 44.7 µM (active).
On the same count and under the same terms, then `Cc1ccc(CNC(=O)Cn2c(=O)ccc3cc(S(=O)(=O)N4CCCC4)ccc32)cc1`, with “inactive”; and `CC1CCCC(N2CCN(C(=O)c3ccc(F)cc3)CC2)C1` (stereo not given), with 10 µM (active); and `Cc1ccc(C)c(N2CCN(C(=O)CCc3c(C)nc4c(c3C)c(=O)n(C)c(=O)n4C)CC2)c1`, with “inactive”.
Regarding `Cc1oc2ncnc(N3CCOCC3)c2c1C(=O)NCCc1ccccc1`, the Potency entry was “inactive”.
Turning to `COc1ccc(NC(=O)CCNS(=O)(=O)c2ccc3c(c2)CCCC(=O)N3)cc1Cl`, the Potency result was “inactive”.
For the compound `O=S(=O)(N/N=C\c1cccn1-c1ccccc1)c1ccc2ccccc2c1`, the Potency was 50.1 µM (active).
With `CC(=O)Nc1ccc(N2C(=O)CC(Sc3nccc(C)n3)C2=O)cc1` (stereo not given), the Potency entry was “inactive”.
Same read-out and setting: for `COc1ccc(C/C(C)=N/NC(=O)c2ccncc2)cc1` the value was 10 µM (active); for `CC1CCN(S(=O)(=O)c2ccc3c(c2)N(CC(=O)NCc2ccccc2Cl)C(=O)CO3)CC1`, “inactive”.
As for `O=C(CCC(=O)NNc1nc2ccccc2c2nc(-c3ccccc3)nn12)NCCCN1CCCC1=O`, the Potency result was “inactive”.
For `O=C(c1ccc2c(c1)N(Cc1ccc(Cl)cc1)C(=O)c1ccccc1S2(=O)=O)N1CCCCC1`, the Potency result was “inactive”.
In the case of `CC(=O)N1CCCc2cc(S(=O)(=O)N3CCC(C(=O)NC4CCCCC4)CC3)ccc21`, the Potency result is “inactive”.
Consider `Cc1c(NC(=O)c2cc(=O)c3ccccc3o2)c(=O)n(-c2ccccc2)n1C`, for which the Potency entry was “inactive”.
In the case of `COCCNS(=O)(=O)c1cc(-c2nn3c(C)nnc3c3ccccc23)ccc1C`, the Potency result was “inactive”.
The same measure, in the same setting: for `Cc1cccc(N=Nc2c(O)[nH]c3ccc(F)cc23)c1` the value was “inactive”; for `COc1ccccc1CN1CCC(CNC(=O)c2cnn(-c3cccc(Cl)c3)c2C2CCN(C(=O)OC(C)(C)C)CC2)CC1`, “inactive”; for `CC(C)Sc1nc(N)nc2c1ncn2C1OC(CO)C(O)C1O` (stereo not given), “inactive”.
In the case of `CCc1nnc(NC(=O)c2ccc(S(=O)(=O)NC3CCCCC3)cc2)s1`, the Potency entry is “inactive”.
Turning to `CCOc1ccccc1NC(=O)Cn1c2ncccc2c(=O)n1-c1ccc(C)c(C)c1`, the Potency entry was “inactive”.
For `Cc1ccc(S(=O)(=O)NCCC(c2ccccc2)c2ccccc2)cc1C(=O)O`, the Potency is 79.4 µM (active).
As to `O=C1C(F)N([S+](=O)([O-])c2ccc3c(c2)OCCO3)CCN1[S+](=O)([O-])c1c(F)cccc1F` (stereo not given), the Potency entry is “inactive”.
The same measure, in the same setting: then `Cc1cc(C)cc(NC(=O)c2cnc3sc(N4CCCC4)nn3c2=O)c1`, with “inactive”.
`COc1ccc(N2CC(NS(=O)(=O)c3ccc4ccccc4c3)CC2=O)cc1` (stereo not given): the Potency entry was “inactive”.
On the same count and under the same terms, then `COc1cc(OC)c(NC(=O)Cc2ccc(-n3c(C)nc4cccnc43)cc2)cc1Cl`, with “inactive”; and `CC(C)CC(=O)N1CCC(O)(CS(=O)(=O)Cc2ccccc2)CC1`, with “inactive”; and `NC1=NC(c2cc(F)cc(F)c2)n2c(nc3ccccc32)N1` (stereo not given), with “inactive”.
The same measure, in the same setting: for `Cc1sc2ncn(CC(=O)NCCN(C)C)c(=O)c2c1S(=O)(=O)N1CCC(C)CC1` the value was 22.4 µM (active); for `NC(=O)CSc1nc2c(oc3ccccc32)c(=O)n1Cc1ccccc1`, “inactive”.
For the compound `COC(=O)C1=C(C)N(c2ccc(Br)cc2)C(=O)/C1=C\c1ccco1`, the Potency is 17.8 µM (active).
`Cc1nc2nc(SCC(=O)N(Cc3ccccc3)C(C)C)nn2c(C)c1Cc1ccccc1Cl`: the Potency result is “inactive”.
On to `Cc1cccc(NC(=O)Cn2nc(-c3ccc(Cl)cc3)c3ccccc3c2=O)c1`, for which the Potency entry was “inactive”.
Regarding `CN(C)c1ccc(C(CNC(=O)c2ccc(F)cc2)c2c[nH]c3ccccc23)cc1` (stereo not given), the Potency was 25.1 µM (active).
Take `CCOc1ccc(CNC(=O)C2CCN(c3nnc(-n4cccc4CNc4ccc(C)cc4)s3)CC2)cc1OC`: the Potency entry was “inactive”.
Consider `O=C(c1ccc(CS(=O)(=O)c2ccccc2)o1)N1CCN(c2ccccc2)CC1`, for which the Potency is 56.2 µM (active).
Take `CCOCCn1ccc2c(OCC(=O)NCc3ccc(C)cc3)cccc2c1=O`: the Potency result is “inactive”.
With `CCC(Sc1nnc(-c2ccc(OC)cc2)c(-c2ccc(OC)cc2)n1)C(=O)NC1CCCCC1` (stereo not given), the Potency entry was “inactive”.
For `Cc1ccc(-c2ccnc3[nH]n(-c4ccccc4)c(=O)c23)cc1`, the Potency entry is “inactive”.
Same read-out and setting: then `O=S(=O)(Nc1cc(Cl)ccc1N1CCOCC1)c1ccccc1Cl`, with “inactive”; and `COc1cc(OC)c2c(c1C(CCN1CCCCC1)c1ccc(N(C)C)cc1)OC(=O)CC2c1ccc(N(C)C)cc1` (stereo not given), with 35.5 µM (active).
Turning to `Cc1cc(C(=O)OCC(=O)Nc2nccs2)c2ccccc2n1`, the Potency is 20 µM (active).
`CCN(CC)C(=O)CCC(=O)Nc1ccc(C(=O)OC)cc1`: the Potency entry was “inactive”.
Turning to `Cc1cccc(CSc2nc3ccncc3n2CC(=O)N(C)C2CCCCC2)c1`, the Potency entry is “inactive”.
With `CCN(c1ccc(NC(=O)COC(=O)CCc2nc3ccccc3n2-c2ccccc2)cc1)C(C)C`, the Potency is 11.2 µM (active).
Regarding `Cc1ccc2oc(=O)c3cnn(CC(=O)N4CCN(c5cccc(Cl)c5)CC4)c3c2c1`, the Potency result is “inactive”.
As for `COc1ccccc1Nc1nc(N)nc(CN(C)C2CCCCC2)n1`, the Potency was 15.8 µM (active).
In the case of `CC1CN(C(=O)N2CCC(C(=O)NCc3ccco3)CC2)c2cc(Cl)ccc2O1` (stereo not given), the Potency result was “inactive”.
Consider `CCCCn1c(=S)[nH]c2cc(S(=O)(=O)N3CCCCC3)ccc21`, for which the Potency result was “inactive”.
Take `Cc1cc(NC(=O)C(C)SCC(=O)Nc2ccccc2N2CCCCC2)no1` (stereo not given): the Potency result was “inactive”.
With `Oc1c(C(c2ccccc2Cl)N2CCOCC2)sc2nc(-c3ccco3)nn12` (stereo not given), the Potency result was “inactive”.
Take `CCN1CCN(C(c2cccnc2)c2cc(Cl)c3cccnc3c2O)CC1` (stereo not given): the Potency was 17.8 µM (active).
In the case of `Cc1ccc(C)c(Cn2c(C(=O)O)c(CNCc3cccs3)c3ccccc32)c1`, the Potency result is “inactive”.
Regarding `CCn1c(CNC(=O)C23CC4CC(CC(C4)C2)C3)nnc1SCC(=O)Nc1ccc(OC)cc1`, the Potency entry was “inactive”.
`Cc1cccc(C(=O)OC(C)CN2CCCC2)c1` (stereo not given): the Potency entry was “inactive”.
On the same count and under the same terms, then `COc1cc(NS(=O)(=O)c2ccc(NC(=S)NC(=O)c3ccccc3)cc2)nc(OC)n1`, with “inactive”; and `Cc1nnc(SCC2=C(C(=O)O)N3C(=O)C(NC(=O)Cn4nc(C)c(Cl)c4C)C3SC2)s1` (stereo not given), with “inactive”.
On to `COc1ccc(Cc2nc3ccc(C(=O)NCc4ccc(OC)cc4OC)cc3o2)cc1`, for which the Potency entry is “inactive”.
For the compound `O=[S+]([O-])(c1ccc2c(c1)OCCO2)N1CCN([S+](=O)([O-])c2c(Cl)cc(Cl)cc2Br)CC1`, the Potency entry is “inactive”.
On the same count and under the same terms, then `CCOC(=O)c1ccc(NC(=O)CS(=O)(=O)c2cn(CC)c3ccccc23)cc1`, with 79.4 µM (active).
The same measure, in the same setting: then `COc1ccc(Cn2ccn(CC(=O)Nc3cc(C)ccc3C)c(=O)c2=O)cc1`, with “inactive”.
Still for that read-out and setting: then `CCN(C(=O)COC(=O)c1sccc1C)c1c(N)n(Cc2ccccc2)c(=O)[nH]c1=O`, with “inactive”.
For `CCCCCCCCCOC1OC(CO)C(O)C(O)C1NC(C)=O` (stereo not given), the Potency entry is “inactive”.
For the compound `COc1ccc(CNC(=O)c2cc3c(=O)[nH]c4ccccc4c3s2)cc1`, the Potency result is “inactive”.
For `O=C(NCC12CC3CC(CC(C3)C1)C2)c1cc2nc(-c3ccccc3)cc(C(F)(F)F)n2n1`, the Potency result was “inactive”.
On the same count and under the same terms, for `Cc1cccc(NC(=O)COc2ccc(Br)cc2C)n1` the value was “inactive”; for `O=C(COc1ccccc1)OCc1cc(=O)n2nc(-c3cccs3)sc2n1`, “inactive”.
Regarding `Cc1ccc2cccc(NC(=O)c3ccc(OC(C)C)cc3)c2n1`, the Potency entry was “inactive”.
Take `OC(c1ccccc1)C(CN1CCOCC1)c1ccccc1` (stereo not given): the Potency result was “inactive”.
Take `Cc1ccc2cccc(NC(=O)C(C)Oc3ccc(C)c(C)c3)c2n1` (stereo not given): the Potency entry was “inactive”.
In the case of `Cn1c(-c2sccc2OCc2cccc(C(F)(F)F)c2)n[nH]c1=S`, the activity change, negative = inhibition is -12% [at 11.4 µM] (inactive).
For `O=S(=O)(NC1CC1)c1ccc2c3c(cccc13)CC2`, the Potency is 17.8 µM (active).
Regarding `CSCc1ccc(C(=O)Nc2cc(C)cc(C)c2)cc1`, the Potency result is “inactive”.
On to `Cn1ccc2cc(S(=O)(=O)N3CCCC(C(=O)NCc4ccccc4F)C3)ccc21` (stereo not given), for which the Potency entry is “inactive”.
The same measure, in the same setting: then `CN1CCN(c2oc(-c3ccc(COc4ccc(Cl)cc4)o3)nc2C#N)CC1`, with 39.8 µM (active); and `COc1ccc(OC)c(-c2noc(N3CCN(c4cc(Cl)ccc4C)CC3)n2)c1`, with “inactive”; and `COc1ccc(OC)c(-n2nnc3c(sc4nc(C)c(Br)c(C)c43)c2=O)c1`, with “inactive”.
